# Laboratory results published in the supplement of paper PMC9694430.
# Test system: T1, LOC_OS04G41100-cb001
# T1 sequence (whole entry): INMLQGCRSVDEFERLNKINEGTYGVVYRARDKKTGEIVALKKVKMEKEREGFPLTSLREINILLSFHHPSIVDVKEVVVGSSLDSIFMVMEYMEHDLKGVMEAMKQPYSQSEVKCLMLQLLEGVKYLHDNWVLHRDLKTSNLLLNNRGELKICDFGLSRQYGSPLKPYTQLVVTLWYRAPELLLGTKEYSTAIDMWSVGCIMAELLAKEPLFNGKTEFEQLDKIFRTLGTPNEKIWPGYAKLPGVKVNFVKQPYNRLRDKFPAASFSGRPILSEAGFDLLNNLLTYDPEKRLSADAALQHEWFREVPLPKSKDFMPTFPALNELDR
# Assay: thermal shift delta Tm vs DMSO control; higher = stronger stabilization (binding)
# Details: 12.5 µM; protein concentration 2 µM
# Outline: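 Rice kinase domain constructs were expressed in E. coli, purified, and tested by differential scanning fluorimetry with compound added in DMSO. Each well of a 96-well plate held 19.5 μl of 2 μM kinase in 100 mM potassium phosphate pH 7.5, 150 mM NaCl, 10% glycerol and 5 × SYPRO Orange, and fluorescence was read from 25°C to 95°C at 0.05°C/s. The melting temperature shift is the mean of triplicates, taken against protein with DMSO alone after Boltzmann fitting.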
row,Compound,thermal shift delta Tm
1,COc1ccc(CC(=O)Nc2nc3c(s2)CCc2ccccc2-3)cc1OC,0.15 °C
2,CNS(=O)(=O)Nc1nccc(Cc2c(C)c3ccc(Oc4ncccn4)cc3oc2=O)c1F,0.2 °C
3,C[C@H](NC(=O)/C(C#N)=C/c1cccc(Br)n1)c1ccccc1,-0.11 °C
4,COc1ccc(COc2cc3oc(=O)c4cc(C(C)O)ccc4c3cc2OC)cc1 (configuration not stated) [Palomid 529 (P529)],0.32 °C
5,CC(C)(C)Cn1c(N)nc2ccc(-c3[nH]c(C(C)(C)C)nc3-c3ccc(F)cc3)nc21,0.22 °C
6,COc1ccccc1-c1cc(Nc2cccc(CS(N)(=O)=O)c2)ncn1,0.8 °C
7,Cn1cnc(N)c2ncnc1-2 [3-Methyladenine (3-MA)],0.12 °C
8,C=CC(=O)N[C@H]1CCOC[C@H]1Nc1ncc2cc(-c3c(Cl)c(OC)cc(OC)c3Cl)ccc2n1,0.17 °C
9,CCS(=O)(=O)Nc1ccc2c(c1)/C(=C(/Nc1ccc(CN3CCCCC3)cc1)c1ccccc1)C(=O)N2 [Hesperadin],0.76 °C
10,Cc1cc(Nc2cc(N3CCN(C)CC3)nc(/C=C/c3ccccc3)n2)n[nH]1 [ENMD-2076 L-(+)-Tartaric acid],1.89 °C
11,Cc1ccc(F)c(NC(=O)Nc2ccc(-c3cccc4[nH]nc(N)c34)cc2)c1 [Linifanib (ABT-869)],1.77 °C
12,CO[C@H]1C[C@@H]2CC[C@@H](C)[C@@](O)(O2)C(=O)C(=O)N2CCCC[C@H]2C(=O)O[C@H]([C@H](C)C[C@@H]2CC[C@@H](OCCO)[C@H](OC)C2)CC(=O)[C@H](C)/C=C(\C)[C@@H](O)[C@@H](OC)C(=O)[C@H](C)C[C@H](C)/C=C/C=C/C=C/1C [Everolimus (RAD001)],0.65 °C
13,CCCCCCCCCCCCCCCCn1cc[n+](Cc2ccccc2)c1C,-1.35 °C
14,O=C(/C=C/c1ccc(O)c(O)c1)c1ccc(O)cc1O [Butein],2.09 °C
15,NC(=O)c1ncn([C@@H]2O[C@H](CO)[C@@H](O)[C@H]2O)c1N [AICAR (Acadesine)],0.46 °C
16,COCCOc1ccc2c(c1)ncn2-c1ccc2cccc(N3CCC(N)CC3)c2n1,0.51 °C
17,CCCCCCCCCCCCCCCCCCOP(=O)([O-])OC1CC[N+](C)(C)CC1 [Perifosine (KRX-0401)],-0.69 °C
18,COc1ccc(-c2ccc3c(N4CCOCC4)nc(N4C[C@@H](C)O[C@@H](C)C4)nc3n2)cc1CO,0.27 °C
19,Cc1cc(Nc2nc(N[C@@H](C)c3ccc(F)cc3)c(C#N)cc2F)n[nH]1,1.28 °C

row,Compound,thermal shift delta Tm
1,O=c1nc(N2CCOCC2)oc2c(-c3cccc4c3sc3ccccc34)cccc12,0.24 °C
2,Cn1cc(-c2ccc3nnc(C(F)(F)c4ccc5ncccc5c4)n3n2)cn1,0.6 °C
3,Cc1cc(C(C)Nc2ccccc2)c2nc(N3CCOCC3)cc(=O)n2c1 (configuration not stated),0.33 °C
4,COc1cc(N2CCC(N(C)C)CC2)ccc1Nc1ncc(Cl)c(Nc2ccccc2P(C)(C)=O)n1,0.61 °C
5,CC(C)c1cnn2c(NCc3ccccc3)cc(NCCCCCCN)nc12,0.32 °C
6,Cc1cc([C@@H](C)Nc2ccccc2C(=O)O)c2nc(N3CCOCC3)cc(=O)n2c1,0.37 °C
7,CC(C)NC(=O)C1CCC(n2c(NC(=O)c3ccc(F)cc3)nc3ccc(CN4CCC(C(C)(C)O)CC4)cc32)CC1 (configuration not stated) [Belizatinib (TSR-011)],0.49 °C
8,COc1ccc(-c2ccc3ncc4c(c3c2)n(-c2ccc(N3CCNCC3)c(C(F)(F)F)c2)c(=O)n4C)cn1,0.01 °C
9,"CN1CCN(c2ccc3nc(-c4c(N)c5c(F)cccc5[nH]c4=O)[nH]c3c2)CC1 [Dovitinib (TKI-258, CHIR-258)]",0.95 °C
10,NC(=O)c1ccc2nc(-c3ccc(Oc4ccc(Cl)cc4)cc3)[nH]c2c1 [Chk2 Inhibitor II (BML-277)],-0.49 °C
11,CC1(C)OCCn2c1nc1c(N3CCOCC3)nc(-c3cnc(N)nc3)nc12,-0.13 °C
12,C=CC(=O)Nc1cccc(Nc2nc(Nc3ccc(OCCOC)cc3)ncc2F)c1,1 °C
13,NC(=O)c1cnc(N[C@@H]2CCCC[C@@H]2N)nc1Nc1cccc(-n2nccn2)c1,0.63 °C
14,CNC(=O)c1cc(Oc2ccc3nc(N[C@@H]4CCCC[C@H]4O)sc3c2)ccn1,0.59 °C
15,CCn1c2ccccc2c2cc(Nc3ccnc(NCCCN4CCOCC4)n3)ccc21,0.46 °C
16,CCC(=O)Nc1cccc(Oc2nc(Nc3ccc(N4CCN(C)CC4)cc3OC)ncc2Cl)c1,0.39 °C
17,CN1CCN(c2nc(C3=C(c4c[nH]c5ccccc45)C(=O)NC3=O)c3ccccc3n2)CC1 [Sotrastaurin],0.51 °C
18,C=CCc1ccc(O)c(-c2ccc(O)c(CC=C)c2)c1 [Honokiol],0.48 °C
